Source: the supplement of paper PMC8728848
The sample as a whole holds a higher share of the strongest signals than the screen did.

What was measured:
Assay in all cases: glycan array binding signal (z-score within array); higher = stronger binding
Settings in all cases: glycan notation: IUPAC condensed, linker removed
[1] = biological target: Fuc(a1-2)Gal(b1-3)GalNAc(a1-3)[Fuc(a1-2)]Gal(b1-4)GlcNAc
How it was run: (§1)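 The binding signal is a Z-score computed within each array and averaged over linkers. Arrays of the same protein sequence at different concentrations or buffers were also averaged together. Data originate from 3228 arrays in the Consortium for Functional Glycomics database, kept only where the protein sequence was available.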

[2] = biological target: Fuc(a1-2)Gal(b1-3)GlcNAc(b1-2)Man(a1-3)[Fuc(a1-2)Gal(b1-3)GlcNAc(b1-2)Man(a1-6)]Man(b1-4)GlcNAc(b1-4)[Fuc(a1-6)]GlcNAc
How it was run: as §1

[3] = biological target: Fuc(a1-2)Gal(b1-3)GlcNAc(b1-3)Gal(b1-4)Glc
How it was run: as §1

[4] = biological target: Fuc(a1-2)Gal(b1-4)Glc
How it was run: as §1

[5] = biological target: Fuc(a1-2)Gal3S(b1-4)GlcNAc
How it was run: as §1

[6] = biological target: Fuc(a1-2)Gal6S(b1-4)Glc6S
How it was run: as §1

[7] = biological target: Fuc(a1-2)[GalNAc(a1-4)]Gal(b1-4)GlcNAc
How it was run: as §1

[8] = biological target: Fuc(a1-3)[Gal(b1-4)]GlcNAc
How it was run: as §1

[9] = biological target: Gal(a1-3)Gal(b1-3)GlcNAc
How it was run: as §1

[10] = biological target: Gal(a1-3)Gal(b1-3)[Fuc(a1-4)]GlcNAc(b1-2)Man(a1-3)[Gal(a1-3)Gal(b1-3)[Fuc(a1-4)]GlcNAc(b1-2)Man(a1-6)]Man(b1-4)GlcNAc(b1-4)GlcNAc
How it was run: as §1

[11] = biological target: Gal(a1-4)Gal(b1-4)Glc
How it was run: as §1

[12] = biological target: Gal(b1-3)GlcNAc(b1-2)[Gal(b1-3)GlcNAc(b1-6)]Man(a1-6)[Gal(b1-3)GlcNAc(b1-2)Man(a1-3)]Man(b1-4)GlcNAc(b1-4)GlcNAc
How it was run: as §1

[13] = biological target: Gal(b1-3)GlcNAc(b1-3)Gal(b1-3)GlcNAc
How it was run: as §1

[14] = biological target: Gal(b1-3)GlcNAc(b1-3)Gal(b1-4)GlcNAc(b1-3)Gal(b1-4)GlcNAc(b1-2)[Gal(b1-3)GlcNAc(b1-3)Gal(b1-4)GlcNAc(b1-3)Gal(b1-4)GlcNAc(b1-6)]Man(a1-6)[Gal(b1-3)GlcNAc(b1-3)Gal(b1-4)GlcNAc(b1-3)Gal(b1-4)GlcNAc(b1-2)Man(a1-3)]Man(b1-4)GlcNAc(b1-4)[Fuc(a1-6)]GlcNAc
How it was run: as §1

[15] = biological target: Gal(b1-3)[Fuc(a1-4)]GlcNAc(b1-3)Gal(b1-4)GlcNAc
How it was run: as §1

[16] = biological target: Gal(b1-3)[Neu5Ac(a2-6)]GlcNAc(b1-4)Gal(b1-4)Glc
How it was run: as §1

[17] = biological target: Gal(b1-3)[Neu5Ac(b2-6)]GalNAc
How it was run: as §1

[18] = biological target: Gal(b1-4)GalNAc(b1-3)[Fuc(a1-2)]Gal(b1-4)GlcNAc
How it was run: as §1

[19] = biological target: Gal(b1-4)GlcNAc(a1-6)Gal(b1-4)GlcNAc
How it was run: as §1

[20] = biological target: Gal(b1-4)GlcNAc(b1-2)Man
How it was run: as §1

[21] = biological target: Gal(b1-4)GlcNAc(b1-2)[Gal(b1-4)GlcNAc(b1-4)]Man(a1-3)[Gal(b1-4)GlcNAc(b1-2)Man(a1-6)]Man(b1-4)GlcNAc(b1-4)GlcNAc
How it was run: as §1

[22] = biological target: Gal(b1-4)GlcNAc(b1-2)[Gal(b1-4)GlcNAc(b1-4)]Man(a1-3)[GlcNAc(b1-4)][Gal(b1-4)GlcNAc(b1-2)[Gal(b1-4)GlcNAc(b1-6)]Man(a1-6)]Man(b1-4)GlcNAc(b1-4)GlcNAc
How it was run: as §1

[23] = biological target: Gal(b1-4)GlcNAc(b1-2)[Gal(b1-4)GlcNAc(b1-6)]Man(a1-6)[Gal(b1-4)GlcNAc(b1-2)Man(a1-3)]Man(b1-4)GlcNAc(b1-4)GlcNAc
How it was run: as §1

[24] = biological target: Gal(b1-4)GlcNAc(b1-2)[Gal(b1-4)GlcNAc(b1-6)]Man(a1-6)[Gal(b1-4)GlcNAc(b1-2)Man(a1-3)]Man(b1-4)GlcNAc(b1-4)[Fuc(a1-6)]GlcNAc
How it was run: as §1

[25] = biological target: Gal(b1-4)GlcNAc(b1-2)[Gal(b1-4)GlcNAc(b1-6)]Man(a1-6)[GlcNAc(b1-4)][Gal(b1-4)GlcNAc(b1-2)[Gal(b1-4)GlcNAc(b1-4)]Man(a1-3)]Man(b1-4)GlcNAc(b1-4)[Fuc(a1-6)]GlcNAc
How it was run: as §1

[26] = biological target: Gal(b1-4)GlcNAc(b1-3)Gal(b1-4)GlcNAc(b1-2)[Gal(b1-4)GlcNAc(b1-3)Gal(b1-4)GlcNAc(b1-6)]Man(a1-6)[Gal(b1-4)GlcNAc(b1-3)Gal(b1-4)GlcNAc(b1-2)Man(a1-3)]Man(b1-4)GlcNAc(b1-4)[Fuc(a1-6)]GlcNAc
How it was run: as §1

[27] = biological target: Gal(b1-4)GlcNAc(b1-3)Gal(b1-4)GlcNAc(b1-3)Gal(b1-4)GlcNAc(b1-2)Man(a1-3)[Gal(b1-4)GlcNAc(b1-3)Gal(b1-4)GlcNAc(b1-3)Gal(b1-4)GlcNAc(b1-2)Man(a1-6)]Man(b1-4)GlcNAc(b1-4)[Fuc(a1-6)]GlcNAc
How it was run: as §1

[28] = biological target: Gal(b1-4)GlcNAc(b1-3)Gal(b1-4)GlcNAc(b1-3)Gal(b1-4)GlcNAc(b1-2)[Gal(b1-4)GlcNAc(b1-3)Gal(b1-4)GlcNAc(b1-3)Gal(b1-4)GlcNAc(b1-6)]Man(a1-6)[Gal(b1-4)GlcNAc(b1-3)Gal(b1-4)GlcNAc(b1-3)Gal(b1-4)GlcNAc(b1-2)Man(a1-3)]Man(b1-4)GlcNAc(b1-4)[Fuc(a1-6)]GlcNAc
How it was run: as §1

[29] = biological target: Gal(b1-4)GlcNAc(b1-3)Gal(b1-4)GlcNAc(b1-3)Gal(b1-4)GlcNAc(b1-3)Gal(b1-4)GlcNAc(b1-2)Man(a1-3)[Gal(b1-4)GlcNAc(b1-3)Gal(b1-4)GlcNAc(b1-3)Gal(b1-4)GlcNAc(b1-3)Gal(b1-4)GlcNAc(b1-2)Man(a1-6)]Man(b1-4)GlcNAc(b1-4)[Fuc(a1-6)]GlcNAc
How it was run: as §1

[30] = biological target: Gal(b1-4)GlcNAc(b1-3)Gal(b1-4)GlcNAc(b1-3)Gal(b1-4)GlcNAc(b1-3)Gal(b1-4)GlcNAc(b1-2)[Gal(b1-4)GlcNAc(b1-3)Gal(b1-4)GlcNAc(b1-3)Gal(b1-4)GlcNAc(b1-3)Gal(b1-4)GlcNAc(b1-6)]Man(a1-6)[Gal(b1-4)GlcNAc(b1-3)Gal(b1-4)GlcNAc(b1-3)Gal(b1-4)GlcNAc(b1-3)Gal(b1-4)GlcNAc(b1-2)Man(a1-3)]Man(b1-4)GlcNAc(b1-4)[Fuc(a1-6)]GlcNAc
How it was run: as §1

B1: Threefoil (Haloarcula marismortui) (protein)
chain: GSSHHHHHHHHHHSSGLVPRGSHMGDGYYKLVARHSGKALDVENASTSDGANVIQYSYSGGDNQQWRLVDLGDGYYKLVARHSGKALDVENASTSDGANVIQYSYSGGDNQQWRLVDLGDGYYKLVARHSGKALDVENASTSDGANVIQYSYSGGDNQQWRLVDL
In the case of B1, the “glycan array binding signal (z-score)” value [1] is reported as -0.165, the “glycan array binding signal (z-score)” value [2] is reported as 0.056 and the “glycan array binding signal (z-score)” value [3] is reported as -0.192. For the same binder, the “glycan array binding signal (z-score)” value [4] was -0.107, the “glycan array binding signal (z-score)” value [5] was -0.199 and the “glycan array binding signal (z-score)” value [6] was -0.153. The “glycan array binding signal (z-score)” value [7] was -0.341, the “glycan array binding signal (z-score)” value [8] was -0.151 and the “glycan array binding signal (z-score)” value [9] was -0.298. For the same binder, the “glycan array binding signal (z-score)” value [10] was -0.217, the “glycan array binding signal (z-score)” value [11] was 0.139 and the “glycan array binding signal (z-score)” value [12] was 0.155. For the same binder, the “glycan array binding signal (z-score)” value [13] was -0.266, the “glycan array binding signal (z-score)” value [14] was 0.426 and the “glycan array binding signal (z-score)” value [15] was 0.307. The “glycan array binding signal (z-score)” value [16] was -0.13, the “glycan array binding signal (z-score)” value [17] was -0.229 and the “glycan array binding signal (z-score)” value [18] was -0.231. The “glycan array binding signal (z-score)” value [19] was 0.067, the “glycan array binding signal (z-score)” value [20] was -0.105 and the “glycan array binding signal (z-score)” value [21] was 3.48. For the same binder, the “glycan array binding signal (z-score)” value [22] was 8.13, the “glycan array binding signal (z-score)” value [23] was 0.527 and the “glycan array binding signal (z-score)” value [24] was 3.39. For the same binder, the “glycan array binding signal (z-score)” value [25] was 6.8, the “glycan array binding signal (z-score)” value [26] was 6.34 and the “glycan array binding signal (z-score)” value [27] was 6.67. For the same binder, the “glycan array binding signal (z-score)” value [28] was 9.87, the “glycan array binding signal (z-score)” value [29] was 3.74 and the “glycan array binding signal (z-score)” value [30] was 7.31.
